# Compounds without any hit were thinned out: in the full panel of roughly 83,000, 20% have a hit.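 Plates (96-well) were seeded with cells, treated with compound at one concentration, and incubated for 48 hours before percent growth was determined.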 Active and inactive are the calls of the source. Rule for the calls: active = growth percent below 10; inactive = the rest.
# System: OVCAR-4 ovarian
# Experiment: NCI-60 one-dose screen, 48 h (100 = growth as untreated, 0 = no growth, -100 = all killed)
# Settings: 10 µM unless noted
row,Structure (SMILES),growth
1,CC(C)CCC[C@@H](C)[C@H]1CC[C@H]2[C@@H]3CC=C4C[C@@H](C(C(=O)O)C(=O)O)CC[C@]4(C)[C@H]3CC[C@]12C,0.439% (active)
2,CCN1CCN(c2cc(C(=O)Nc3nc(-c4cc(OC)c(OC)c(OC)c4)cs3)cc(C(F)(F)F)c2)CC1,68.9% (inactive)
3,N#Cc1nn(-c2cc(=O)[nH]c3ccc(Cl)cc23)c(N)c1C#N,91.5% (inactive)
4,CN(C)CCCn1c2c(c3ncccc3c1=O)C(=O)c1ccccc1-2,61.8% (inactive)
5,COc1cc(-c2nc3cc(Cl)c(Cl)cc3[nH]2)ccc1OCC(=O)N=Nc1c(O)[nH]c2ccc([N+](=O)[O-])cc12,71.7% (inactive)
6,C=CC(=O)NCc1ccc(Nc2nccc(-c3ccc(N4CCCC4)c(C#N)c3)n2)cc1,16.2% (inactive)
7,CSc1nnc(-c2cnn3c2NC(c2ccccc2)C3)n1-c1ccc(C(F)(F)F)cc1 (stereo not given),59.1% (inactive)
8,N=C(N)c1ccc(-c2ccc(-c3ccc(Cl)cc3)s2)nc1,18.1% (inactive)
9,O=C(OCc1ccc2c(Cl)cc(Cl)c(O)c2n1)n1cncn1,25.1% (inactive)
10,Cn1ccc2c3c(ccc21)CC3=O,119% (inactive)
11,O=C1c2ccc3c4ccc5c6c(ccc(c7ccc(c2c37)C(=O)N1CCC[P+](c1ccccc1)(c1ccccc1)c1ccccc1)c64)C(=O)N(CCC[P+](c1ccccc1)(c1ccccc1)c1ccccc1)C5=O,75.9% (inactive)
12,CCn1c(=S)[nH]c2c(=O)n(C)c(=O)n(C)c21,114% (inactive)
13,N#CC1=C(N)Oc2c(sc3c(F)cccc23)C1c1ccc(F)cc1 (stereo not given),60.8% (inactive)
14,C=C(C)[C@@H]1CC[C@]2(C(=O)N3CCN(C)CC3)CC[C@]3(C)[C@H](CC[C@@H]4[C@@]5(C)CC(=C/c6ccncc6)/C(=N/O)C(C)(C)[C@@H]5CC[C@]43C)[C@@H]12,69.2% (inactive)
15,Fc1ccc2[nH]cc(-c3nonc3-c3c[nH]c4ccc(Br)cc34)c2c1,36% (inactive)
16,O=C1c2c(c3c4ccc(Br)cc4oc3c3[nH]c4ccccc4c23)C(=O)N1O,66% (inactive)
17,NC(=O)CCC(C(=O)O)N1C(=O)c2ccc(O)cc2C1=O (stereo not given),123% (inactive)
18,COc1ccc2nc(NC(=O)CSc3nnc4n3S(=O)(=O)c3ccccc3N4C)sc2c1,107% (inactive)
19,C=C(C)[C@@H]1CC[C@]2(C(=O)NCC#CCN3CCN(C)CC3)CC[C@]3(C)[C@H](CC[C@@H]4[C@@](C)(CCC#N)[C@H](C(=C)C)CC[C@]43C)[C@@H]12,52.8% (inactive)
20,Cc1nnc(-n2c(O)cc(=O)n(-c3ccccc3)c2=S)nc1/C=C/c1ccc(N(C)C)cc1,50.3% (inactive)

row,Structure (SMILES),growth
1,C/C(=N\NC(=O)c1ccccc1O)c1cccc(/C(C)=N/NC(=O)c2ccccc2O)n1,35.4% (inactive)
2,O=C1c2cc(Cl)ccc2S(=O)(=O)c2c(NCCCNCCO)nc3ccccc3c21,-32.2% (active)
3,Cc1cc2c(O)c(-c3cc(Cl)ccc3Cl)c3sc(=O)oc3c2cc1C,24.5% (inactive)
4,O=C(Nc1ccc(NC(=O)c2cc(=O)[nH]c3ccccc23)cc1)Nc1cccc(C(F)(F)F)c1,74.2% (inactive)
5,c1ccc(C2=NN[C@H](c3cn(-c4ccccc4)nc3-c3ccccc3)C2)cc1,14.8% (inactive)
6,O=C(CCCCC1CCSS1)Nc1ncnc2n[nH]c(-c3ccc(Oc4ccccc4)cc3)c12 (stereo not given),108% (inactive)
7,COc1cc(OC)cc(C2=C3CC[C@@H]4[C@H](CC[C@]5(C)C(=O)CC[C@@H]45)C3=CC3C(O)c4cccnc4N4C(=O)COC234)c1 (stereo not given in full),87.1% (inactive)
8,Cc1cnc(C(=O)NNc2nc3sc4c(c3c(=O)n2C)C(C)CCC4)cn1 (stereo not given),-14.7% (active)
9,C=C(CNCCc1ccc(O)cc1)[C@@H]1CC[C@]2(CO)CC[C@]3(C)[C@H](CC[C@@H]4[C@@]5(C)CCC(NCCO)C(C)(C)[C@@H]5CC[C@]43C)[C@@H]12 (stereo not given in full),-15.9% (active)
10,COc1ccc(/C=N/C2=C(C#N)C(c3cccc(Cl)c3)c3c(ccc4ccccc34)O2)cc1 (stereo not given),52.8% (inactive)
11,CCc1ccc(Oc2cn[nH]c2-c2ccc(OCCc3ccc(F)cc3)cc2O)cc1,89.5% (inactive)
12,O=C(/C=C/c1cn(-c2ccccc2)nc1-c1ccc([N+](=O)[O-])cc1)c1ccc(Cl)cc1,-21.8% (active)
13,CO[C@H]1/C=C(/C)CCC[C@H](C)[C@H](O)[C@@H](C)C(=O)C(C)(C)[C@@H](O)CC(=O)O[C@@H]1/C(C)=C/c1csc(C)n1,63.7% (inactive)
14,Clc1ccc(CNc2c3ccccc3nc3ccccc23)cc1,33.1% (inactive)
15,CCCCN[C@H]1CC[C@@]2(C)[C@@H](CC[C@@]3(C)[C@H]2[C@H](O)C[C@H]2/C(=C(\CCC=C(C)C)C(=O)OC)[C@@H](OC(C)=O)C[C@@]23C)[C@@H]1C,102% (inactive)
16,N#Cc1c(NC(=O)c2ccccc2)sc2c1CCC(=O)C2,-64.9% (active)
17,O=[N+]([O-])c1ccc(N/N=C(/C(=N/Nc2ccc([N+](=O)[O-])cc2)c2ccccc2)c2ccccc2)cc1,116% (inactive)
18,Oc1c(Cl)cc(Cl)c2ccc(Cn3cc(-c4cc(C(F)(F)F)cc(C(F)(F)F)c4)nn3)nc12,48.6% (inactive)
19,COc1cc(-c2cc(-c3ccc(N(C)C)cc3)nc(N3CCC(O)CC3)c2C#N)cc(OC)c1OC,50.8% (inactive)
20,Cc1nn(-c2ccccc2)c(Oc2ccccn2)c1-c1nc2ccccc2s1,98.7% (inactive)

# Reference: PubChem BioAssay (NCI)
